High-throughput results: PubChem BioAssay, National Center for Advancing Translational Sciences (NCATS)
TDP1 cell CPT = growth inhibition of DT40 Tdp1-/-;hTDP1 cells with camptothecin (screen for TDP1 inhibitors); chicken DT40 Tdp1-/-;hTDP1 cells + 20 nM CPT, ATP luminescence, 48 h; Potency, µM (series often up to 46.2 µM), inactives show at the highest dose activity change, negative = growth inhibition, hits mostly inhibitors; 420,000 tested, 12% active; AID 686979; note: % is set by controls: 0 for no effect and ±100 for the full control effect; nearly all actives have a fitted effect of over 55% in size
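Cell growth measured by CellTiter-Glo luminescence after a minimum 48 h, 37 C compound exposure with 20 nM CPT in Tdp1-knockout DT40 cells stably expressing hTDP1, seeded 400/well; qHTS titration format.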
TDP1 cell noCPT = qHTS for Inhibitors of human tyrosyl-DNA phosphodiesterase 1 (TDP1): qHTS in cells in absence of CPT; Potency, µM (top dose mostly 46.2 µM), for the others: top-dose activity change, negative = growth inhibition, actives largely listed as inhibitors; DT40 Tdp1-/- hTDP1 cells, no CPT, ATP luminescence, 48 h; 420,000 tested, 15% active; note: % is set by controls: 0 for no effect and ±100 for the full control effect; nearly all actives have a fitted effect of over 55% in size
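Chicken DT40 Tdp1-/- cells stably complemented with human TDP1 were seeded at 400 cells/well with DMSO in place of 20 nM camptothecin. After compound pinning, cells grew at least 48 hr at 37 °C; viability read by CellTiter-Glo luminescence.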
ClpP mod = qHTS Assay for Activators of ClpP. 340,000 tested, 1.9% active. AID 651965, 2013. Potency, µM (highest dose often 57.5 µM), without a hit: top-dose activity change, negative = active. ATP-dependent Clp protease proteolytic subunit (Bacillus subtilis (strain 168)), P80244. purified B. subtilis ClpP, FRET peptide cleavage, 20 min; active = well fitted falling curve with a large enough effect; inconclusive = small, poorly fitted or top-dose-only effect; inactive = no such curve, though single readings can be large or run the other way; note: the source files actives as falling curves though it sought activators and does not explain the sign; nearly all actives have a fitted effect of over 65% in size
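Buffer: 100 mM Tris/HCl pH8, 100 mM KCl, 0.05% low protease BSA, 2.5% glycerol, 0.01% Tween-20. ClpP 10 microg/mL final; 20 min RT; delta FRET normalized to ADEP and DMSO controls.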
TDP1 inh = TDP1 (human) enzyme inhibition; recombinant TDP1, AlphaScreen DNA substrate cleavage; AID 485290; 350,000 tested, 0.28% active; Potency, µM (doses to about 130 µM), for inactives: at the highest dose activity change, negative = inhibition, usual class: inhibitors; Q9NUW8; note: % is set by controls: 0 for no effect and ±100 for the full control effect; nearly all actives have a fitted effect of over 40% in size
Target sequence (Q9NUW8 whole entry, looked up): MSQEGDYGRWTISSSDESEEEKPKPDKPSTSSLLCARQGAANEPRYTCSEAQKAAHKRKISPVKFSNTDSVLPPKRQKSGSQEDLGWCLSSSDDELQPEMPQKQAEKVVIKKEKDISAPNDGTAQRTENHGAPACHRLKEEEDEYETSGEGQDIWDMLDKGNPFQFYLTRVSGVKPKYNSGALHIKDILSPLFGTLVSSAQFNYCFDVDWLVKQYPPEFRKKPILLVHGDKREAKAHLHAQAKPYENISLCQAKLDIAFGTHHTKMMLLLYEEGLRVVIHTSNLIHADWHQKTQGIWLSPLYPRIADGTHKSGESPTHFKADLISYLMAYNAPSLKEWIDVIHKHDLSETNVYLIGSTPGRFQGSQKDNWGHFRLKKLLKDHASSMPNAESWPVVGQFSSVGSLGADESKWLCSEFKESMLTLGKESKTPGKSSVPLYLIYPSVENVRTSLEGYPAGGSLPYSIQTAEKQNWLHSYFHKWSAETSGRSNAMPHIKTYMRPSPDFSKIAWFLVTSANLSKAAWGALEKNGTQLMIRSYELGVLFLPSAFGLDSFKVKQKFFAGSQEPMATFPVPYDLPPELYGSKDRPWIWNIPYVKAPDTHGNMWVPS
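Steps: enzyme plus compound, 15 min RT; add biotin/phosphotyrosine-FITC oligonucleotide (15 nM final), react 5 min; add donor/acceptor beads (10 ug/ml final), 10 min; read AlphaScreen. Tdp1 at 1 nM final.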
Numbers without * were called inactive; u = inconclusive; x = no result given; [ ] = remark or other dose. An excerpt weighted towards active compounds, which were near 17% of everything screened. Unless noted, calls come from the whole dose curve; as a rule, active = well fitted curve in the direction sought with a large enough effect; inconclusive = small, poorly fitted or top-dose-only effect, or another doubt; inactive = no such curve, though single readings can be large; an effect the other way counts as inactive or inconclusive. Potency is the fitted concentration of half-maximal effect.

SMILES	TDP1 cell CPT	TDP1 cell noCPT	ClpP mod	TDP1 inh
CC(=O)N1C(Nc2ccc(Cl)cc2)CCN1c1ccccc1 (stereo unspecified)	-20%	-19%	0%	4%
COc1ccc(C(=O)N/N=C/c2cccc3cccnc23)cc1	4.1µM*	4.6µM*	1%	10%
O=C(Nc1ccc(C2CC2(Cl)Cl)cc1)c1ccccc1Br (stereo unspecified)	18µM*	13µM*	-2%	0%
C/C(=N/NC(=O)c1cccs1)c1ccc(NC(=O)COc2ccc(Cl)cc2Cl)cc1	15µM*	u	u	2%
Clc1cncc(Cl)c1N/N=C/c1ccncc1	u	u	-2%	5%
CN(C)c1ccc(/C=C/c2ccc3cc(N)ccc3n2)cc1	7.1µM*	3.2µM*	-7%	x
CCOC(=O)c1cc2c(=O)n3cccc(C)c3nc2n(Cc2ccco2)c1=NC(=O)c1cccnc1	16µM*	u	14µM*	-14%
COc1cccc2c1Oc1ncccc1N(C(=O)CCC(=O)NCc1ccccc1F)C2	-1%	-13%	-1%	3%
COc1ccc(CN2C(=O)CN(S(C)(=O)=O)CC2(C)C(=O)NCc2ccccc2)cc1OC (stereo unspecified)	27%	19%	0%	x
C=CCn1c(SCC(=O)NCC2CCCO2)nc2scc(-c3ccco3)c2c1=O (stereo unspecified)	u	u	-4%	50µM*
Cc1[nH]c(=O)cc2ccccc12	0%	-24%	22µM*	-3%
C=CCOC(=O)C1=C(C)NC(SCC(=O)Nc2nccs2)=C(C#N)C1c1ccc(Cl)cc1 (stereo unspecified)	22µM*	32µM*	-9%	5%
Cc1cccc2sc(N(CCCN(C)C)C(=O)c3ccc4ncsc4c3)nc12	u	u	1%	5%
Cc1onc(-c2ccccc2)c1C(=O)OCC(=O)N1CCCCC1	-24%	u	-2%	x
CCCC(=O)NC(c1ccco1)c1cc(Cl)c2cccnc2c1O (stereo unspecified)	3.7µM*	4.6µM*	1%	10%
COCCNC(=O)CN1N=C(c2ccc(OC)cc2)CCC1=O	u	-9%	x	x
CCOc1ccc(C(=O)C(C)OC(=O)CN2C(=O)NC(C)(C)C2=O)cc1 (stereo unspecified)	-10%	u	0%	0%
CCOC(=O)c1[nH]c2ccc(OC)cc2c1NC(=O)NC(C)C	-1%	-5%	18µM*	-2%
COc1cc2c(c(OC)c1OC)-c1ccc(OC)c(=O)cc1[C@@H](NC=O)CC2	x	x	x	4%
COC(=O)c1ccc(NC(=O)CN2CCCN(Cc3ccc(Cl)cc3)S2(=O)=O)cc1	u	u	-2%	4%
CC(=O)N1N=C(c2ccc(Br)cc2)CC1c1cn(C)c2ccccc12 (stereo unspecified)	u	u	28µM*	11%
CC(C)NC(=O)N(C)C[C@H]1Oc2c(NC(=O)Cc3ccccc3)cccc2C(=O)N([C@H](C)CO)C[C@@H]1C	-13%	-7%	-4%	1%
CC1(C)COC(c2ccc(F)c([N+](=O)[O-])c2)=N1	16µM*	16µM*	-5%	-6%
CN(Cc1ccco1)c1ncncc1-c1ccc2c(c1)OCO2	u	-21%	x	x
CC(C)C[C@H](NC(=O)[C@@H](Cc1c[nH]c2ccccc12)NC(=O)[C@H](Cc1ccc(O)cc1)NC(=O)[C@H](CO)NC(=O)[C@H](Cc1c[nH]c2ccccc12)NC(=O)[C@H](Cc1cnc[nH]1)NC(=O)[C@@H]1CCC(=O)N1)C(=O)N[C@@H](CCCN=C(N)N)C(=O)N1CCC[C@@H]1C(=O)NCC(N)=O	9%	-15%	x	x
SMILES	TDP1 cell CPT	TDP1 cell noCPT	ClpP mod	TDP1 inh
C=CCc1cc(/C=N/n2cnnc2)cc(OCC)c1O	3%	u	-5%	-2%
CC(C)c1cccc(C(C)C)c1NC(=O)CCl	u	16µM*	-2%	-5%
O=C(Nc1cc(S(=O)(=O)N2CCCC2)ccc1Cl)c1cc(F)c(F)c(F)c1F	-21%	-30%	x	1%
C=CCNc1nc2cc(-c3ccccc3C)sc2c(=O)n1C	15µM*	10µM*	-9%	x
CCN(CC)CCN(C(=O)/C=C/c1cccs1)c1nc2ccc(Cl)cc2s1	u	u	-1%	8%
CC(C)N(Cc1nccn1C)C(=O)c1cc(COc2cccc(C(F)(F)F)c2)on1	16µM*	13µM*	1%	7%
CC(C)(C)c1ccc2c(c1)OC(C(=O)N/N=C/c1ccc([N+](=O)[O-])o1)CO2 (stereo unspecified)	16µM*	12µM*	x	8%
Cc1c(Cl)cccc1-n1ncc(C(=O)NCc2cccs2)c1C1CCN(C(=O)OC(C)(C)C)CC1	u	u	0%	-1%
CSc1cccc(NC(=O)c2nnn(CC(=O)Nc3cc(C)cc(C)c3)c2N)c1	u	6.5µM*	4%	1%
COC(=O)CC1C2(C)CC34OC5(C)O[C@@]6(C7/C(=C(/O)C(C)C)C(=O)OC(c8ccoc8)[C@]7(C)C(OC(C)=O)C(OC(C)=O)[C@]6(O5)[C@@]13C)C(OC(C)=O)[C@]4(O)C2OC(=O)C(C)C (stereo partly specified)	-14%	-4%	x	8%[56.1 µM]
O=C(Cn1c(=O)n(CCc2ccccc2)c(=O)c2cccnc21)Nc1ccc(F)cc1	-26%	u	u	4%
Oc1ccc(N2CCN(c3ncnc4sc5c(c34)CCC5)CC2)cc1	23µM*	13µM*	-1%	8%
CC1=NN(Cc2ccccc2)C(=O)C1C(c1ccncc1)C(C#N)C#N (stereo unspecified)	u	u	-3%	7%
COc1ccc(CCCNC(=O)C2Cc3c(-c4cccc(C(C)=O)c4)ccnc3O2)cc1 (stereo unspecified)	3.7µM*	4.6µM*	2%	x
CN(C)S(=O)(=O)c1cccc(NC(=O)CNc2cccc(S(=O)(=O)N3CCCCC3)c2)c1	u	21µM*	-3%	x
COc1ccccc1CNS(=O)(=O)c1c(C)nc2sc(C)cn2c1=O	10%	8%	32µM*	5%
CC1=C(C(=O)OC2CCCC2)C(c2ccc(C)o2)C2=C(CC(c3cccs3)CC2=O)N1 (stereo unspecified)	u	16µM*	-6%	5%
COc1ccc(-c2coc3c(C(=O)NCc4ccco4)cccc23)c(C)c1	18µM*	u	u	x
COc1ccccc1NC(=S)NCc1ccc(S(N)(=O)=O)cc1	-8%	-21%	-1%	0%
O=C(C1CCC1)N1CCN(S(=O)(=O)c2ccc(F)cc2)CC1	-27%	-25%	3%	0%
Cc1cccc(Nc2ncnc3onc(-c4cccc(Cl)c4)c23)c1	21µM*	u	-13%	x
NC(=O)c1c(N)[nH]c(C(=O)c2ccccc2)c1-c1ccncc1	3%	-18%	-2%	x
CCOC(=O)N1CCC(NC(=O)c2cc3c(-c4ccc(OC)c(OC)c4)nn(C)c3s2)CC1	u	21µM*	u	2%
COc1ccccc1-c1cc(C(=O)N/N=C/c2sccc2C)c2ccccc2n1	6.5µM*	1µM*	-11%	-3%
CCc1ccccc1NC(=O)CSC1=C(C#N)C(c2ccc(O)c(OC)c2)C2=C(CCCC2=O)N1 (stereo unspecified)	21µM*	23µM*	1%	4%
